From PubChem BioAssay
D2 antag – D2 dopamine receptor (human) antagonism; inhibition, % at 10 µM; 2% of 340,000 active; HEK293 TREx D2 cells, calcium flux, dopamine EC80; P14416; in the data active means inhibition above about 30%; inactive means below that, where a call was filed; further: 0% is about no effect
Target sequence (P14416 whole entry, looked up): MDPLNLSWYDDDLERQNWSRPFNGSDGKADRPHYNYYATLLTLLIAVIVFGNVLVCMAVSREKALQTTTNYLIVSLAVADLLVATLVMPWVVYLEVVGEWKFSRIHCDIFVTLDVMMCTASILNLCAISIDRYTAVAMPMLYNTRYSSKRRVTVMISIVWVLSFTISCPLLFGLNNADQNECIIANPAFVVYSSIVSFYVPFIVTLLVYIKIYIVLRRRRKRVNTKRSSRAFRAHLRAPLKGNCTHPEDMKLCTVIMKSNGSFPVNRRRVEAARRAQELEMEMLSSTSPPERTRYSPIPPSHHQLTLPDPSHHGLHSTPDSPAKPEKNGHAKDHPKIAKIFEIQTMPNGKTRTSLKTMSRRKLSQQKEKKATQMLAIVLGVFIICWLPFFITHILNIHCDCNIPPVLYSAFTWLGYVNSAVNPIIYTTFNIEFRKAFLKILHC
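Tetracycline-induced HEK293 TREx cells expressing D2 receptor forced-coupled to calcium signalling, loaded with no-wash calcium dye. Compounds added and calcium flux read 180 s, then dopamine added at EC80 and read a further 180 s.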
D2 ag-1 – human D2 receptor agonism in beta-arrestin assay; activation, % (no concentration beside the values); DiscoveRx PathHunter D2 beta-arrestin, luminescence, 90 min; 100% = 57 uM dopamine signal; P14416; 0.084% of 360,000 active; in the data active means activation above about 40%; inconclusive means between about 15% and that limit
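Agonist mode: compounds alone added to overnight-plated D2 PathHunter cells for 90 min at 37 C, with 57 uM final dopamine (EC100) defining full response. Beta-arrestin recruitment detected by chemiluminescent reagent, read after 1 h at ambient temperature.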
D2 PAM-1 – positive allosteric modulators of human D2 dopamine receptor; HEK293 T-REx D2, calcium flux, EC20 dopamine potentiation; AID 485347; 0.34% of 340,000 active; P14416; potentiation, % at 10 µM;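 active means potentiation over 3 SD above the plate norm, cut at about 30% in these data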; further: 0% is about no effect
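Potentiation of an EC20 dopamine calcium response is measured in a force-coupled, tetracycline-inducible Hek293 Trex D2 line. Compound-only kinetic reads over 180 s flag agonists before dopamine addition.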
D2 ag-2 – D2 dopamine receptor (human) agonism; P14416; HEK293 T-REx D2 cells, calcium flux agonist mode; activation, % at 2 µM; 0.53% of 340,000 active;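 active means activation over 3 SD above normal in the single-dose calcium agonist read, cut at about 30% in these data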; further: 0% is about no effect
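Tetracycline-induced HEK293 T-REx cells with force-coupled D2 receptor, plated overnight at 30 C, loaded with no-wash calcium dye. After a 10 s baseline, compound was pin-added and calcium flux read kinetically for 180 s; calcium rises flagged agonists.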
D2 PAM-2 – potentiates the human D2 dopamine receptor allosterically; P14416; DiscoveRx D2 beta-arrestin cells, luminescence, 90 min; 100% = 57 uM dopamine signal; potentiation, % (concentration not given with the values); 0.23% of 360,000 active; AID 624464; in the data active means potentiation above about 50%; inconclusive means mostly about 30% to 49%
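D2 cells co-treated with compound plus 50 nM dopamine (EC20) for 90 min at 37 deg C to detect potentiation. Beta-arrestin recruitment was read as enzyme-fragment luminescence after 1 h at ambient temperature. Full response was set by 57 uM dopamine.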
Active calls of the source: *; u = inconclusive; x = no result given. An excerpt weighted towards active compounds, which were near 2.4% of everything screened.

SMILES	D2 antag	D2 ag-1	D2 PAM-1	D2 ag-2	D2 PAM-2
Cc1ccccc1C(=O)Nc1cccc(OCc2cc(=O)n3cccc(C)c3n2)c1	x	x	-11	1	x
COc1ccccc1N1CCN(CC(=O)Nc2ccc(Cl)c(C(F)(F)F)c2)CC1	81*	3	-30	1	-19
Cc1nc2ccc(NC(=O)c3ccc(Cl)c([N+](=O)[O-])c3)cc2s1	-15	-2	7	0	4
COc1ccc(NC(=S)N2CCN(C(=O)c3ccco3)CC2)c(OC)c1	2	1	-1	10	-11
Cc1ccc(C(=O)N2CCCC(CCC(=O)N3CCN(c4ccccn4)CC3)C2)cc1C (stereo unspecified)	1	-3	5	2	-5
Cc1ccc2c(c1)N(C(=O)N1CCC(C(=O)NCCC3=CCCCC3)CC1)CC(C)O2 (stereo unspecified)	x	x	1	2	x
Cc1coc2cc3oc(=O)c(CC(=O)NCc4ccccc4)c(C)c3cc12	x	x	0	x	x
COc1ccc(OC)c(C2C(C(=O)Nc3ccc(C)cc3)=C(C)Nc3nnnn32)c1 (stereo unspecified)	x	x	7	x	x
COc1ccc(/C=C2\N=C(SC)NC2=O)cc1	4	-4	31*	0	-2
CN(C)CCCNC(=O)/C(=C\c1ccc(-c2cccc([N+](=O)[O-])c2)o1)NC(=O)c1ccccc1	37*	0	-1	1	-10
Nc1ccc(C(=O)N2CCN(S(=O)(=O)c3ccc(Br)cc3)CC2)cc1[N+](=O)[O-]	35*	1	2	1	16
CCCN1Cc2cccc(C(=O)Nc3ccc(OC)cc3OC)c2C1=O	x	x	-10	0	x
O=C(NCc1cccc(F)c1)c1ccc(CN2CC(=O)N3CCCCC3C2=O)cc1 (stereo unspecified)	x	x	2	0	x
CCc1ccc(N2CC(C(=O)OCc3csc(CC(=O)Nc4ccccc4C)n3)CC2=O)cc1 (stereo unspecified)	-5	-4	56*	1	-3
COc1ccc(CCNC(=O)c2noc3c2CCCC3)cc1OC	42*	-1	2	0	-13
Cc1ccc(C(C(=O)NC2CCCCC2)N(CCCN2CCOCC2)C(=O)c2snc(C(N)=O)c2N)cc1 (stereo unspecified)	49*	-3	-18	0	-19
O=C(CCNS(=O)(=O)c1ccc(OC(F)(F)F)cc1)NCCc1c[nH]c2ccccc12	40*	7	3	0	7
Cc1ccccc1N(C(=O)c1csnn1)C(C(=O)NC(C)(C)C)c1cccs1 (stereo unspecified)	36*	-2	-11	0	-3
O=[N+]([O-])c1ccccc1-c1ccc(CN2CCN(c3ccccc3)CC2)o1	52*	u	-22	23	-18
O=c1c(NCCc2ccc(Cl)cc2)nccn1-c1ccccc1	x	x	-4	0	x
CC(=O)N1c2ccc(S(=O)(=O)NCC3CCC(C(=O)Nc4cccc(F)c4)CC3)cc2CC1C (stereo unspecified)	x	x	2	0	x
Cc1ccccc1-c1noc(-c2ccc(N3CCN(c4ccccc4)CC3)c([N+](=O)[O-])c2)n1	x	x	3	1	x
CCC(=O)NNc1ncnc2c1cnn2-c1ccc(C)c(Cl)c1	x	x	-10	0	x
COc1ccccc1CNC(=O)CCCn1c(=O)c2ccccc2n(Cc2ccc(C)cc2)c1=O	x	x	-3	1	x
Cc1ccc(-c2cc3c(n2-c2ccccc2F)CC(C)(C)CC3=O)cc1	x	x	9	0	x
SMILES	D2 antag	D2 ag-1	D2 PAM-1	D2 ag-2	D2 PAM-2
O=C(Nc1nccs1)c1nc[nH]c1C(=O)N1CCc2ccccc2C1	2	-7	4	0	-10
COc1ccc(CNC(=O)CCC2N=C3c4ccccc4N=C(SCC(=O)NCCc4ccc(OC)c(OC)c4)N3C2=O)cc1 (stereo unspecified)	x	x	8	-1	x
CCOC(=O)c1c(C)[nH]c(C)c1S(=O)(=O)N(C)CC(=O)N1CCN(c2cccc(Cl)c2)CC1	x	x	1	0	x
Cc1c(C(=O)Nc2cccc(-c3nc4ccccc4s3)c2)oc2ccc(F)cc12	x	x	x	-2	x
O=C1c2cccc3c(O)ccc(c23)C(=O)N1Cc1ccco1	20	12	8	61*	29
Nc1cc(S(=O)(=O)N2CCCCC2)ccc1N1CCOCC1	32*	0	-3	3	4
O=c1cc(C(F)(F)F)oc2c1ccc1ccccc12	34*	-1	4	3	-5
COc1ccc(C(=O)c2c(C(F)(F)F)oc3c2C(=O)c2ccccc2C3=O)cc1OC	31*	u	5	2	u
COC(=O)c1c(NC(=O)c2ccco2)sc(C(=O)N(C)C)c1C	-21	-3	77*	1	-12
Cc1c(C(=O)N2CCCC2)oc2c1-c1nn(CC(=O)NCCCN3CCCCC3)cc1CC2	37*	1	-6	-1	-30
Cc1cnc(C(=O)OCC(=O)NCc2ccccc2)cn1	-2	0	8	0	-3
COc1ccccc1/C=C/CN1CCN(Cc2ccc(C)o2)C(CCO)C1 (stereo unspecified)	49*	-4	-21	0	-17
